Biological target: Solute carrier family 2, facilitated glucose transporter member 1 (Homo sapiens) (UniProt P11166)
Experiment: ST_JUDE_LEISH: Cytotoxicity at 2uM final concentration against transgenic Leishmania Mexicana promastigotes LmGLUT1 that are glucose transport deficient and complemented with the human glucose transporter GLUT1. Activity is measured by DNA content using SYBR green in vitro
Type: functional

Sequence of Solute carrier family 2, facilitated glucose transporter member 1 (Homo sapiens) (P11166 whole entry): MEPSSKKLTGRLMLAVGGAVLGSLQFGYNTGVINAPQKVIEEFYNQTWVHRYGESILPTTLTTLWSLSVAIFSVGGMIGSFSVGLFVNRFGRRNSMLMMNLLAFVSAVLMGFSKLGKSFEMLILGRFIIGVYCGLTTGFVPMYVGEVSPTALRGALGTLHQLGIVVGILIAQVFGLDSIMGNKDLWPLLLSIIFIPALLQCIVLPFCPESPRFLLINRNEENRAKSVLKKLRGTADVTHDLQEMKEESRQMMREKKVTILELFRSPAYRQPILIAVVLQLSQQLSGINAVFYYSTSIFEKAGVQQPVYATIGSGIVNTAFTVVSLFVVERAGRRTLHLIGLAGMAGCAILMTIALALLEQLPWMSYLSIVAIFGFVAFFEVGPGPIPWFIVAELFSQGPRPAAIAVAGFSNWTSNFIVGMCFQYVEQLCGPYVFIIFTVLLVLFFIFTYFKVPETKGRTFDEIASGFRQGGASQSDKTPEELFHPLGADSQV

SMILES | inhibition
CC1(C)NC(N)=NC(=N)N1OCCc1ccc(N)cc1 | 5.6%
COc1cc(Nc2ccnc3cc(-c4ccncc4)ccc23)cc(OC)c1OC | 11.4%
C=CCn1c(Sc2ccc(C#N)c([N+](=O)[O-])c2)nnc1-c1cccc(Cl)c1 | -1.46%
CCN(CC)/C(=N/C(=N)Nc1ccc(Br)cc1)NCCCCCCN/C(=N\C(=N)Nc1ccc(Br)cc1)N(CC)CC | -1.08%
CCN1CCN(C(=O)NC(C(=O)N(C)Cc2ccc(-c3ccc(C(F)(F)F)cc3)cc2)c2cccs2)C(=O)C1=O (stereo not given) | 1.34%
Cc1ccc(NC(=O)c2ccc3nccnc3c2)cc1OC1CCN(Cc2ccc(F)cc2)CC1 | 10.6%
Cc1cc(N(C)CCCN(C)C)nc(Nc2ccc(Br)cc2)n1 | 0.19%
CN(CCC1CCN(C(=O)/C=C/c2ccc(Cl)c(Cl)c2)CC1)C1CCC(c2c[nH]c3ccccc23)CC1 (stereo not given) | 7%
Cc1cc(O)c2c3c1C(=O)C=C1C3c3c(c(O)cc(O)c3C(=O)C1(C)C)C2=O (stereo not given) | -4.69%
CCN1CCC(NCc2ccc(-c3ccc(Cl)s3)cc2)CC1 | -1.87%
CCOC(=O)/C(=N\OC(C(=O)OC(C)(C)C)c1ccccc1)c1csc(NC(c2ccccc2)(c2ccccc2)c2ccccc2)n1 (stereo not given) | 0.73%
CSc1ccc2nccc(Nc3ccc(Oc4ccccc4)cc3)c2c1 | 5.73%
CCCCCCNCCOc1ccc(-c2nc(-c3ccccc3)c(-c3ccccc3)[nH]2)cc1 | 4.61%
CCN(CC)CCN(Cc1ccc(-c2ccc(Br)cc2)cc1)C(=O)Cn1c(CCc2cccc(F)c2F)nc(=O)c2ccccc21 | 2.2%
COc1ccc(Cn2c(SCc3ccc(C)cc3)nc3cc(OC)c(OC)cc3c2=N)cc1Cl | -0.1%
Cc1cc(NC(=O)NCCN2CCC(NS(=O)(=O)c3ccccc3F)CC2)c2ccccc2n1 | 1.57%
COc1ccc(OC)c(C=NNc2nc3ccccc3[nH]2)c1 | 5.98%
Nc1nc(N)c2c(ccc3c2ccn3Cc2ccccc2)n1 | 92.2%
CCN(CC)CCN(Cc1ccc(-c2ccc(C(F)(F)F)cc2)cc1)C(=O)Cn1c(CCc2cc(F)cc(F)c2F)nc(=O)c2ccccc21 | 2.05%
Nc1ccnc(N2CCC(CCOc3ccnc4cc(Cl)ccc34)CC2)c1 | 11.9%

SMILES | inhibition
COc1cc(-c2[nH]c(-c3ccc(OCCN(C)C)cc3)cc2-c2ccncc2)ccc1Cl | 1.46%
COc1ccc2nc(C)cc(NCc3cccc4ccccc34)c2c1 | 2.2%
COC(=O)[C@@H](NC(=O)[C@@H](Nc1ccc(C#N)c2ccccc12)C(C)(C)C)c1ccc(O)cc1 | 2.65%
CCn1c(-c2cc(C)on2)nc2cnc(Oc3ccc(C(=O)N4CC(=O)N(C)C4C(C)(C)C)cc3)cc21 (stereo not given) | -1.85%
COc1ccc2nccc([C@@H](O)CN3CCC(NC(=O)C(c4cc5ccccc5o4)N4CCN(Cc5ccccc5)CC4)CC3)c2c1 (stereo not given in full) | 3.8%
CCCc1cc(Cc2cnc(N)nc2N)cc(CC)c1O | 1.7%
COc1ccc2nccc([C@@H](O)CN3CCC(NC/C=C/c4cccnc4)CC3)c2c1 | 1.71%
COc1ccc2nccc([C@@H](O)CN3CCC(NC(=O)c4cc5c(F)cc(F)cc5[nH]4)CC3)c2n1 | 87%
CN1CCC(Oc2ccc(CN3CC[C@H](NC(=O)c4ccc(F)c(F)c4)C3)c3ccccc23)C1 (stereo not given in full) | 1.65%
CCCCCCCC1=NN2C(=N)C(=Cc3cc(Br)c(OCc4ccc(F)cc4)c(OCC)c3)C(=O)N=C2S1 | 3.23%
CC(C)COc1ccc(Cl)cc1Cc1ccc(-c2nc3ccc(C(F)(F)F)cc3[nH]2)o1 | 0.04%
CC(C)(C)NC(=O)COC(=O)c1c2c(nc3ccccc13)C(=Cc1ccc3c(c1)OCO3)CCC2 | 1.65%
CN(CCN(C)C(=O)NCc1ccccc1)C(=O)NCc1ccccc1 | 3.05%
CCCCC(CC)C(=O)C(NC(=O)[C@H](CSC(c1ccccc1)(c1ccccc1)c1ccccc1)NC(=O)OC(C)(C)C)C(=O)OC (stereo not given in full) | 3.84%
Cc1cccc2nc(-c3ccc(-c4ccc(NC(=O)Nc5ccsc5)cc4)cc3)[nH]c12 | 0.7%
O=C(Cc1cccc(Cl)c1)Nc1ccc(N2CCC(NCc3ccc4ncccc4c3)CC2)cc1 | 12.6%
O=C(NCCCCCN1CCC(c2c[nH]c3ccccc23)C1)Nc1ccc(Cl)c(Cl)c1 (stereo not given) | 3.7%
COCCNCc1cccc(-c2cc3nccc(Nc4ccc(Oc5ccccc5)cc4)c3cc2Cl)c1 | -0.26%
N#Cc1ccc(N(CCOc2ccc(Cl)c(F)c2)Cc2ccccc2C(F)(F)F)cc1C(F)(F)F | 3.18%
CCN(CCCN1CCCCC1)c1cc(C)nc(Nc2ccc(F)c(C(F)(F)F)c2)n1 | -1.41%
